In PubChem BioAssay (NCATS):
Inconclusive results are not listed. Calls of active or inactive are those of the source. Calls come from the whole dose curve; as a rule, active = well fitted curve in the direction sought with a large enough effect; inconclusive = small, poorly fitted or top-dose-only effect, or another doubt; inactive = no such curve, though single readings can be large; an effect the other way counts as inactive or inconclusive.

Key:
[1] = BET inhibitor-based combinations targeting novel dependencies in MECOM-rearranged (r) AML: SET-2 cell line (AID 2202231); settings: SET-2 AML cells viability, CellTiter-Glo luminescence, 48 h; viability: hits give low values, concentration not given here; note: nearly all actives have a fitted effect of over 35% in size;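 for viability: plate controls were DMSO treated cells for no effect and wells without cells for full effect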
Method in brief: (§1)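 Cells were plated at 500 per well and exposed to an 11-point dose series of each drug for 48 hr. Viability was measured by CellTiter-Glo luminescence, normalized to DMSO and empty-well controls, and summarized as AUC and per-cell-line Z-AUC.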

[2] = BET inhibitor-based combinations targeting novel dependencies in MECOM-rearranged (r) AML: OCI-AML3 cell line (AID 2202232); settings: Potency: OCI-AML3 viability; note: nearly all actives have a fitted effect of over 35% in size;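 for viability (% of control): series mostly up to about 46 µM; plate controls were DMSO vehicle wells for no effect and wells without cells for full effect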
Method in brief: as §1

[3] = BET inhibitor-based combinations targeting novel dependencies in MECOM-rearranged (r) AML: MV-4-11 cell line (AID 2202233); note: nearly all actives have a fitted effect of over 45% in size;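 for viability, % of control: plate controls were DMSO for no effect and blank wells for full effect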
Method in brief: (§2)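 Activity is given as area under the curve and as Z-AUC, mean-centred within each cell line. It comes from 11-point dose curves normalized to DMSO and empty wells. CellTiter-Glo luminescence was read after 48 hr drug exposure of 500 cells/well.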

[4] = BET inhibitor-based combinations targeting novel dependencies in MECOM-rearranged (r) AML: HNT-34 cell line (AID 2202234); note: nearly all actives have a fitted effect of over 35% in size;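 for viability (% of control): plate controls were vehicle wells for no effect and cell-free wells for full effect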
Method in brief: as §2

[5] = BET inhibitor-based combinations targeting novel dependencies in MECOM-rearranged (r) AML: UCSD-AML1 cell line (AID 2202235); note: nearly all actives have a fitted effect of over 40% in size;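 for viability (% of control): series mostly up to about 46 µM; plate controls were DMSO vehicle wells for no effect and blank wells for full effect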
Method in brief: as §2

[6] = BET inhibitor-based combinations targeting novel dependencies in MECOM-rearranged (r) AML: AML-194 cell line (AID 2202237; note: nearly all actives have a fitted effect of over 40% in size;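 for viability (% of control): plate controls were vehicle wells for no effect and wells without cells for full effect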)
Method in brief: as §1

[7] = BET inhibitor-based combinations targeting novel dependencies in MECOM-rearranged (r) AML: AML-191 cell line (AID 2202236; note: nearly all actives have a fitted effect of over 35% in size;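 for viability (% of control): plate controls were vehicle wells for no effect and wells without cells for full effect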)
Method in brief: as §1
Potency is the fitted concentration of half-maximal effect.

CC1(C)O[C@@H]2C[C@H]3[C@@H]4C[C@H](F)C5=CC(=O)C=C[C@]5(C)[C@H]4[C@@H](O)C[C@]3(C)[C@]2(C(=O)CO)O1
inactive: viability [1] 108% | Potency [2] | Potency [3] | Potency [4] | Potency [5] | Potency [6]

CC1(C)CC[C@]2(C(=O)O)CC[C@]3(C)C(=CC[C@@H]4[C@@]5(C)C[C@@H](O)[C@H](O)C(C)(C)[C@@H]5CC[C@]43C)[C@@H]2C1
inactive: viability [1] 102% | Potency [2] | Potency [3] | Potency [4] | Potency [7]

N#Cc1cccnc1N1CCN(C(=O)c2cccc(Cc3n[nH]c(=O)c4ccccc34)c2)CC1
active: Potency [1] 296 nM | Potency [2] 166 nM | Potency [3] 59 nM | Potency [4] 37.2 nM | Potency [5] 83.3 nM | Potency [6] 132 nM

C/C=C1\NC(=O)[C@H]2CSSCC/C=C\[C@H](CC(=O)N[C@H](C(C)C)C(=O)N2)OC(=O)[C@H](C(C)C)NC1=O
active: Potency [1] 29.5 nM | Potency [2] 10.5 nM | Potency [3] 11.8 nM | Potency [4] 8.3 nM | Potency [5] 10.5 nM | Potency [6] 23.5 nM

C[C@H](CCC(=O)O)[C@H]1CC[C@H]2[C@@H]3[C@H](O)C[C@@H]4C[C@H](O)CC[C@]4(C)[C@H]3CC[C@]12C
inactive: viability [1] 104% | Potency [2] | Potency [3] | Potency [4] | Potency [5] | Potency [7] | Potency [6]

NC(CO)(CO)CCc1ccc(Sc2cccc(OCc3ccccc3)c2)cc1Cl
active: Potency [1] 18600 nM | Potency [2] 9340 nM | Potency [3] 10500 nM | Potency [4] 18600 nM | Potency [7] 10500 nM

COC1CCC(N2C(=O)CNc3ncc(-c4ccc(C(C)(C)O)nc4)nc32)CC1 (stereo not drawn)
active: Potency [1] 7420 nM | Potency [2] 5250 nM | Potency [3] 3720 nM | Potency [4] 2350 nM | Potency [5] 525 nM | Potency [6] 1660 nM

COc1nnc2ccc(N3CCC(c4ccc(OCCN5CCN(C)C(=O)[C@H]5C)cc4)CC3)nn12
active: Potency [1] 148 nM | Potency [2] 41.7 nM | Potency [3] 59 nM | Potency [4] 105 nM | Potency [7] 83.3 nM

C[C@@H]1[C@H](O)[C@@H](C)/C=C/C=C/C=C/C=C/C=C/C=C/C=C/[C@H](O[C@@H]2O[C@H](C)[C@@H](O)[C@H](N)[C@@H]2O)C[C@@H]2O[C@](O)(C[C@@H](O)C[C@@H](O)[C@H](O)CC[C@@H](O)C[C@@H](O)CC(=O)O[C@H]1C)C[C@H](O)[C@H]2C(=O)O
inactive: viability [1] 112% | Potency [2] | Potency [4] | Potency [5] | Potency [7] | Potency [6]
active: Potency [3] 23500 nM

O=C1NC(=O)/C(=C/c2ccc3nccc(-c4ccncc4)c3c2)S1
active: Potency [1] 14800 nM | Potency [2] 1050 nM | Potency [3] 833 nM | Potency [4] 1050 nM | Potency [7] 934 nM

CC(C)(S)[C@@H](N)C(=O)O
inactive: viability [1] 116% | viability (% of control) [2] 118% [at 5.12 µM] | viability, % of control [3] 125% [at 5.12 µM] | viability (% of control) [4] 108% [at 5.12 µM] | viability (% of control) [5] 112% [at 5.12 µM] | viability (% of control) [6] 114% [at 5.12 µM]

Cc1[nH]cnc1CN1CCN(C(=O)N[C@@H](CC(C)C)C(=O)O)[C@@H](Cc2ccccc2)C1=O
inactive: viability [1] 123% | Potency [3] | Potency [4] | Potency [5] | Potency [7] | Potency [6]
active: Potency [2] 6610 nM

Cn1c(NCCN(CCO)CCCc2ccc([N+](=O)[O-])cc2)cc(=O)n(C)c1=O
inactive: viability [1] 114% | Potency [2] | Potency [3] | Potency [4] | Potency [5] | Potency [6]

C=CC(=O)N1CCc2ccc(-n3c(=O)ccc4cnc5ccc(-c6cnn(C)c6)cc5c43)cc21
active: Potency [1] 456 nM | Potency [2] 363 nM | Potency [3] 288 nM | Potency [4] 407 nM | Potency [5] 229 nM | Potency [7] 812 nM | Potency [6] 574 nM

O=c1c(-c2ccc(O)cc2)coc2c([C@@H]3O[C@H](CO)[C@@H](O)[C@H](O)[C@H]3O)c(O)ccc12
inactive: viability [1] 113% | Potency [2] | Potency [3] | Potency [4] | Potency [5] | Potency [7] | Potency [6]

COc1ccc(S(=O)(=O)N(CCO)c2ccccc2CN(C)C/C=C/c2ccc(Cl)cc2)cc1
active: Potency [1] 20900 nM | Potency [2] 14800 nM | Potency [3] 18600 nM | Potency [4] 13200 nM | Potency [5] 16600 nM | Potency [6] 18600 nM

CC(C)(C)NC(=O)c1cncn1C1CCN(c2ccc(-c3nnc(C(F)(F)F)o3)cn2)CC1
active: Potency [1] 16600 nM | Potency [2] 1050 nM | Potency [3] 5250 nM | Potency [4] 4680 nM | Potency [7] 13200 nM

Cc1c(CN2CCC(Nc3ncnc4sc(CC(F)(F)F)cc34)CC2)ccc2c1cc(C#N)n2Cc1cn[nH]c1
active: Potency [1] 3320 nM | Potency [2] 13200 nM | Potency [3] 3320 nM | Potency [4] 16600 nM | Potency [5] 16600 nM | Potency [6] 20900 nM
